# High-throughput results (PubChem BioAssay)
# TEAD-YAP inh = TEAD-YAP interaction inhibition; HEK-TIYL cells, TEAD-Gal4/YAP UAS-luciferase luminescence; inhibition, % at 9.12 µM; actives 1.4% (n = 640,000); in the data active = inhibition above about 32%
# GPR151 ag = activates the human receptor GPR151. Q8TDV0. PathHunter beta-arrestin GPR151 cells, luminescence. activation, % at 11.2 µM. actives 1% (n = 650,000). AID 1508602; in the data active = activation above about 4.9%
# Target sequence (Q8TDV0 whole entry, looked up): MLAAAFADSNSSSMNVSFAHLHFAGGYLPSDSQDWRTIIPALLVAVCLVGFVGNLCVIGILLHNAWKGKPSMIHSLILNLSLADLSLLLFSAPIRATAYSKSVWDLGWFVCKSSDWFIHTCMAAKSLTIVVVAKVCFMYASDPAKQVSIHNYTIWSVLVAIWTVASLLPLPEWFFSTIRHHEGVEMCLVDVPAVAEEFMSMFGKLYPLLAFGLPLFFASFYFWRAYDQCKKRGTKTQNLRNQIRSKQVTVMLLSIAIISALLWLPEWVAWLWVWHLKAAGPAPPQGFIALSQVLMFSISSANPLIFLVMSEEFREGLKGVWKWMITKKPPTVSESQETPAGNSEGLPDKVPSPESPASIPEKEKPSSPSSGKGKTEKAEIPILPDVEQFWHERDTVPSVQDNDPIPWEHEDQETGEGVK
# FBW7 act = activators of human E3 ligase FBW7. Q969H0. AlphaScreen FBW7–phospho-cyclin E peptide binding, activator screen. normalized activity (activation), % at 26.1 µM. actives 0.13% (n = 650,000); in the data active = normalized activity above about 1.9%;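 note: purified mutant Fbw7 with reduced substrate affinity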
# MITF primary = blocks human microphthalmia-associated transcription factor; O75030; actives 0.91% (n = 650,000); AlphaScreen MITF homodimerization, bead proximity signal; inhibition, % at 2.6 µM; in the data active = inhibition above about 50%
# A number is an active result; 0 = inactive; - = no result shown. Only some compounds are listed: those with a hit (about 3.5% of all), similar ones and a draw of the others.
SMILES,TEAD-YAP inh,GPR151 ag,FBW7 act,MITF primary
Cc1cccc(N2CCN(CCNC(=O)CC3Oc4ccccc4NC3=O)CC2)c1C (configuration not stated),0,0,0,0
CCCOC(=O)C1=C(C)NC2=C(C(=O)CC(C)(C)C2)C1c1cccc(Br)c1 (configuration not stated),0,0,0,0
COc1ccc2c(c1)OCC(Cc1ccc(OC)c(OC(C)=O)c1)C2=O (configuration not stated),52,0,0,0
CCC(C)(C)C1CCc2c(sc(NC(=O)c3sc4cc(C)ccc4c3Cl)c2C(N)=O)C1 (configuration not stated),0,0,0,0
COc1ccc(OCCOc2cccc(/C=C3\C(=N)N4N=C(CC(C)C)SC4=NC3=O)c2)cc1,0,0,0,0
Cc1cc(NC(=O)C(C)Oc2ccc(Cl)cc2C)no1 (configuration not stated),0,0,0,0
CCCCNC1CCN(c2nc(C)c3cc(C)ccc3n2)CC1,0,0,0,0
Oc1ccc(Br)cc1/C=N/Nc1ncnc2nc[nH]c12,71.8,0,0,75.0
CC(=N/NC(=O)c1ccc(C)cc1)/C(C)=N/O,71,0,0,0
O=C(c1nc2ccccn2c1CNCc1cc2cc(F)ccc2[nH]1)N1CCOCC1,0,0,0,0
CCOC(=O)c1oc2ccccc2c1NC(=O)c1ccccc1OCC,53.3,0,0,0
COc1cccc(N/C(N)=N/c2nc(C)cc(C)n2)c1,53.3,0,0,0
CSc1nnc(NC(=O)c2ccc(C)c(S(=O)(=O)N3CCCC3)c2)s1,0,0,0,0
Cc1ccc2cc3c(nc2c1C)OC(C)C(=O)N(Cc1cccnc1)C3 (configuration not stated),34,0,0,0
CC(=O)Nc1ccc(Nc2nc(-c3c(C)nc4ccccn34)cs2)cc1,50,0,0,0
CNC(=O)c1cc(F)ccc1Nc1cc(Nc2cc(-c3cncnc3)nc(C)n2)ncc1C(F)(F)F,55,0,0,0
O=C1C(Cl)=C(N2CCCCC2)C(=O)C(Cl)=C1/C=C/N1CCCCC1,0,0,0,86.2
COc1cc(CN2CCC(C)CC2)c([N+](=O)[O-])cc1OC,0,0,0,0
N[C@@H](CSCCB(O)O)C(=O)O,-,0,-,0
Cc1nc2cc(-c3cccc(F)c3)nn2c(C)c1CCC(=O)O,43,0,0,0
O=C(CN1CCOCC1)N/N=C/c1cn(Cc2ccccc2Cl)c2ccccc12,0,0,0,0
O=C(NCC1CCC2(CCN(Cc3ccc4ncccc4c3)CC2)O1)C1CCCO1 (configuration not stated),0,0,2.1,0
CCCCC(=O)NCCNc1nc(C)nc2sc3c(c12)CCCC3,33.3,0,0,0
Cc1ccccc1CN1C(=O)C(O)(CC(=O)c2ccc([N+](=O)[O-])cc2)c2ccccc21 (configuration not stated),0,0,0,0
CCS(=O)(=O)N1CCN(Cc2cccc(C)c2)CC1,0,0,0,0
SMILES,TEAD-YAP inh,GPR151 ag,FBW7 act,MITF primary
COc1cc(/C=C2/SC(=Nc3ccccc3)NC2=O)ccc1O,0,0,0,0
Cc1ccc(S(=O)(=O)Nc2ccc(Nc3nccn4c(-c5ccco5)cnc34)cc2)cc1,0,0,0,0
CCOc1ccc(C(=O)CSCCC(=O)O)cc1,35,0,0,0
Cc1c(Nc2ccc(/C=C3\C(=O)Nc4ccccc43)cc2)c(=O)n(-c2ccccc2)n1C,54,0,0,0
CN(C)Cc1c(C(=O)N/N=C/c2ccc(O)cc2O)nnn1-c1nonc1N,0,0,0,0
CCN1CCN(CC(=O)Nc2ccc(Cl)cc2)C(=O)C1=O,0,0,1.9,0
O=C(NCCCN1CCCC1=O)c1cnn(-c2ccccc2)c1-n1cccc1,0,0,0,0
Clc1ccccc1-c1nc(N2CCCC2)c2ccccc2n1,0,0,0,0
COC(=O)c1cccc(-n2c(C)cc(/C=C(\C#N)C(=O)Nc3ccc(OC)cc3)c2C)c1,53,0,0,0
CCOC(=O)c1sc(NC(=O)c2cc(OC)cc(OC)c2)c(C(N)=O)c1C,0,0,0,0
COc1cc(CCC(=O)N2CCCCC2c2nc3cc(C)c(C)cc3[nH]2)on1 (configuration not stated),41,0,0,0
CCOc1ccc(C2=NN3C(C2)c2cc(Cl)ccc2OC3c2ccc(C(=O)OC)cc2)cc1 (configuration not stated),0,0,0,0
OCCCNc1nn2c(C(F)(F)C(F)(F)F)nnc2c2ccccc12,0,0,0,0
O=Cc1ccc(OCc2ccc3c(c2)OCO3)c(Cl)c1,72,0,0,0
CC1=C(C(=O)OC(C)C)C(c2ccsc2)C2=C(CC(c3cccs3)CC2=O)N1 (configuration not stated),67,0,0,0
O=CN1CCN(c2ccc([N+](=O)[O-])cn2)CC1,0,0,0,0
O=C(N/N=C/C=C\c1ccco1)c1ccncc1,0,0,0,0
N#Cc1cc2c(N)c(C(=O)Nc3ccccc3)sc2nc1N,0,0,0,0
Oc1ccc(Br)cc1/C=N\Nc1nc2ccccc2[nH]1,65,0,0,0
Cc1ccc(N(CCC#N)C(=O)CCl)cc1,76.6,0,0,0
COc1ccc(/C(O)=C2/C(=O)C(=O)N(CCN(C)C)C2c2ccc(F)cc2)cc1 (configuration not stated),0,0,0,0
CC(=O)N(C1=C(Cl)C(=O)c2ccccc2C1=O)c1ccc(Br)cc1,0,0,0,0
COc1ccc(/C=C2\SC(=O)NC2=Nc2ccc(C)cc2)c(OC)c1,58,0,0,0
CCN(CC)CCn1c(=S)sc2c(=O)n(-c3ccccc3OC)c(SCc3ccc(C)cc3)nc21,0,0,0,0
Cc1ccc(C(=O)NC(=S)Nc2cccc(C(=O)O)c2)cc1,75,0,0,0
SMILES,TEAD-YAP inh,GPR151 ag,FBW7 act,MITF primary
Oc1c(CN2CCOCC2)cc(COCc2ccccc2)c2cccnc12,74,0,0,86
CCN(CC)c1ncnc(N)c1[N+](=O)[O-],63,0,0,0
OC1CCC(Nc2nccc(NCc3ccccc3)n2)CC1 (configuration not stated),0,0,0,0
Cc1nc(N)sc1-c1csc(Nc2cccc(C(F)(F)F)c2)n1,0,0,0,52
CN(C)CCCOc1ccc(-c2cnc3c(n2)[nH]c(=O)n3Cc2cccnc2)cn1,0,0,0,0
O=[N+]([O-])c1ccccc1S(=O)(=O)N1CCN(c2ncccn2)CC1,0,0,0,0
Cc1ccc(CN2C(=O)CN=C2Nc2ccc(Cl)cc2)cc1,0,0,0,0
CCOC(=O)c1c(NC(=O)C(C)C)sc2c1CC(C)(C)NC2(C)C,0,0,0,0
